# IDE exosite inh: exo-site inhibitors of human IDE, primary screen, biochemical, fluorescence anisotropy, probe displacement. Insulin-degrading enzyme (Homo sapiens), P14735. 6.3% of 17,000 active. purified IDE, FL-6b probe fluorescence polarization; stronger effect = lower value. z-score at 20 µM. AID 1259349, 2017;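 active means z-score of -3 or lower, meaning strong loss of probe binding signal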;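 further: His-tagged human IDE residues 42-1019 made in E. coli with 30 nM FL-6b probe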
# Target sequence (P14735 42-1019 limits assumed): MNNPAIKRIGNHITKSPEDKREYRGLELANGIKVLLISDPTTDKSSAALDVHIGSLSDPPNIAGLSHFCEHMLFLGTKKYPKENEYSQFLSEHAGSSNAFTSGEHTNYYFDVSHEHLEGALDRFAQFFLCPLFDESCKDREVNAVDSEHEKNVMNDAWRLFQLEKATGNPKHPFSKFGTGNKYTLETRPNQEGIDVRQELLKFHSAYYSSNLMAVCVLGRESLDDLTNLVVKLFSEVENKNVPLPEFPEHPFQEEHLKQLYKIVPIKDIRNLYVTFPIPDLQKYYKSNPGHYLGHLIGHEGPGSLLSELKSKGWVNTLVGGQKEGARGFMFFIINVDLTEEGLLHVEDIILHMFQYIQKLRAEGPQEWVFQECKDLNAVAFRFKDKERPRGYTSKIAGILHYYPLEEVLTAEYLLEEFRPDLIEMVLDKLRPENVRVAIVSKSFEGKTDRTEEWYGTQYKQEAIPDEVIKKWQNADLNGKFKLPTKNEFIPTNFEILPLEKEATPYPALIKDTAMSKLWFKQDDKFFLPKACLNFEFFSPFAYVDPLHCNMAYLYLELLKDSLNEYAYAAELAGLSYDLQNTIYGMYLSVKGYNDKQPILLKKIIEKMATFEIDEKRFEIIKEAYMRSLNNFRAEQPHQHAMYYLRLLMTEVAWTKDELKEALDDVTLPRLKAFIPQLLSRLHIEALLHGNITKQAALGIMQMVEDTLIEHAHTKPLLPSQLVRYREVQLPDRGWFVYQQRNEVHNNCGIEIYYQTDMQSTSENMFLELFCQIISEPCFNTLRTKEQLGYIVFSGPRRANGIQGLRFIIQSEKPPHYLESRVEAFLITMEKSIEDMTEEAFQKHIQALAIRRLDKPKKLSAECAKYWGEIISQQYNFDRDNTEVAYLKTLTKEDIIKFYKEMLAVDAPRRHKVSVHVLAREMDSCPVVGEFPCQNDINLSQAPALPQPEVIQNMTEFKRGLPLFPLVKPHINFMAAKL
# Starred values were filed as active, the others as inactive; ! = not active in a repeat. The full list was thinned out, with hits kept by preference.
SMILES,IDE exosite inh
COc1ccc2c3c(n(C)c2c1)[C@H](CO)N(CC1CC1)CC31CCN(S(=O)(=O)c2cccs2)CC1,-1.3
O=C(Nc1cccc(F)c1)N1CCCCN2[C@@H](CO)[C@H](c3ccc(C#Cc4ccccc4)cc3)[C@@H]2C1,-3.5*
C/C=C/c1ccc([C@H]2[C@@H](C#N)N(c3nc(CC)cs3)[C@@H]2CO)cc1,1.4
O=C(Nc1cccc(F)c1)N1CCCCN2[C@H](C1)[C@H](c1ccc(C#Cc3ccccc3)cc1)[C@@H]2CO,2.6
C[C@H]1COCc2cnnn2CC[C@H](Cc2ccccc2)C(=O)N1,0.84
COCC(=O)N1CCCCN2[C@@H](CO)[C@@H](c3ccc(C#Cc4ccc(OC)cc4)cc3)[C@@H]2C1,0.57
Cc1ccccc1-c1ccc([C@@H]2[C@@H](CO)N3C(=O)CN(C(=O)c4ccncc4)C[C@H]23)cc1,-2.3
CCCC#Cc1ccc([C@H]2[C@H]3CN(C(=O)NC4CCCC4)CC(=O)N3[C@H]2CO)cc1,-0.53
O=C(C[C@H]1CC[C@@H](NC(=O)c2ccc(F)cc2)[C@H](CO)O1)NCCc1ccccc1,3.6
N#C[C@@H]1N[C@@H](CO)[C@@H]1c1ccc(-c2ccccc2F)cc1,2
N#C[C@H]1[C@@H](c2ccc(C#Cc3ccccc3F)cc2)[C@H](CO)N1C(=O)C1CC1,-2.2
O=C(Cc1ccccc1)N1CC(=O)N2[C@H](CO)[C@@H](c3ccc(-c4cccc(F)c4)cc3)[C@@H]2C1,-1.9
CN(C)C(=O)c1cccc(-c2ccc(C3[C@H]4CNC[C@@H]3N4C(=O)Nc3cccc(Cl)c3)cc2)c1 (some centres not stated),-0.24
Cc1ccc(-c2ccc([C@@H]3[C@H]4CN(C(=O)c5ccncc5)CC(=O)N4[C@H]3CO)cc2)cc1,-4.4*
CCS(=O)(=O)N1CC2(C1)[C@H](c1ccccc1)[C@@H](CO)N2C(=O)c1ccccc1,0.23
O=C(C1CCOCC1)N1CC(=O)N2[C@H](C1)[C@H](c1ccc(C#CC3CCCCC3)cc1)[C@@H]2CO,0.91
CCS(=O)(=O)N1CC(=O)N2[C@@H](CO)[C@H](c3ccc(C#Cc4ccc(F)cc4)cc3)[C@@H]2C1,3.8
COc1cc(CN2CC3(CCN(C(=O)Nc4c(C)noc4C)CC3)c3c(n(C)c4cc(OC)ccc34)[C@H]2CO)cc(OC)c1,-3.4*
O=C(CN1CCOCC1)N1CCCCN2[C@H](CO)[C@H](c3ccc(C#Cc4ccccc4)cc3)[C@@H]2C1,-13*
COc1ccccc1NC(=O)N1CC(=O)N2[C@H](CO)[C@@H](c3ccc(C#CCC(C)C)cc3)[C@H]2C1,0.81
CC(C)NC(=O)N1CCCCN2[C@H](C1)[C@H](c1ccc(C#C[C@@H](C)O)cc1)[C@@H]2CO,1.2
COc1ccc([C@H]2CC=CC[C@@H](C)Oc3ccccc3C(=O)N(C)[C@H](Cc3ccccc3)C(=O)N2)c(OC)c1 (mixture of isomers),2
Cc1cccc(-c2ccc([C@@H]3[C@@H](CO)N4C(=O)CN(C(=O)c5cnccn5)C[C@H]34)cc2)c1,-7.1*
CN1C(=O)c2cc(NS(C)(=O)=O)ccc2OC[C@@H]2O[C@H](CC(=O)N3CCOCC3)CC[C@@H]21,-1.5
O=C1CN(Cc2ccc(F)cc2)C[C@@H]2[C@H](c3ccc(-c4ccccc4)cc3)[C@@H](CO)N12,0.33
SMILES,IDE exosite inh
O=C(C[C@@H]1CC[C@H]2NC[C@H](O)COC[C@@H]2O1)Nc1nccs1,-1.6
COc1cc(CN2[C@@H]3CNC[C@H]2C3c2ccc(/C=C/c3ccccc3)cc2)cc(OC)c1 (some centres not stated),-5.5*!
Cc1ccccc1-c1ccc([C@H]2[C@H]3CN(C(=O)Cc4ccccn4)CC(=O)N3[C@H]2CO)cc1,-8.9*
CC(C)(O)C#Cc1ccc([C@H]2[C@@H](CO)N3CCCCN(S(C)(=O)=O)C[C@H]23)cc1,0.27
C[C@H](CO)N1C[C@H](C)[C@@H](CN(C)Cc2ccc(C(=O)O)cc2)OCCCC[C@H](C)Oc2ccc(N(C)C)cc2C1=O,-0.52
O=S(=O)(c1ccccc1)N1CCCCN2[C@H](C1)[C@@H](c1ccc(-c3cncnc3)cc1)[C@@H]2CO,4.6
CN(C)CC#Cc1ccc([C@H]2[C@@H](CO)N3CCCCN(C(=O)C4CCC4)C[C@H]23)cc1,0.063
Cc1cccc(-c2ccc([C@@H]3[C@H]4CN(CCC(F)(F)F)CCCCN4[C@H]3CO)cc2)c1,-0.049
CO[C@@H]1CN(C)C(=O)c2ccc(NC(=O)c3ccccc3F)cc2OC[C@H](C)N(C)C[C@H]1C,1.1
Cc1ccccc1S(=O)(=O)N1[C@H](C#N)[C@@H](c2ccccc2)[C@@H]1CO,-0.0097
COc1cccc(-c2ccc([C@H]3[C@H](CO)N4C(=O)CN(C(=O)C5CCOCC5)C[C@@H]34)cc2)c1,-1.8
N#C[C@H]1N[C@H](CO)[C@@H]1c1ccc(C#Cc2cccnc2)cc1,2.8
COc1ccc2c3c([nH]c2c1)[C@H](CO)N(C(=O)Nc1ccc(F)cc1)CC31CN(Cc2cc(-c3ccccc3)on2)C1,0.033
